Shown are actives, neighbours in structure and some others; about 5% of the full set was active somewhere.
VACV mCherry inh = inhibitors of vaccinia virus infection (mCherry reporter signal) | Vaccinia virus mCherry reporter infection, fluorescence | hit rate 0.63% among 310,000 | Potency, µM (doses to about 36.5 µM), without a hit: at the top dose activity change, negative = inhibition, usual class: inhibitors | AID 720579; calls by dose curve; tested in A549 cells; further: potency means the concentration at half of the fitted maximal effect; nearly all actives have a fitted effect of over 35% in size
LmPK inh = LmPK (Leishmania mexicana) enzyme inhibition | purified LmPK, Kinase-Glo ATP luminescence, 1 h | Potency, µM (top dose mostly 57.5 µM), inactives show top-dose activity change, negative = inhibition, hits mostly inhibitors | hit rate 0.37% among 290,000; further: potency means the concentration at half of the fitted maximal effect
Target sequence (Q27686 whole entry, looked up): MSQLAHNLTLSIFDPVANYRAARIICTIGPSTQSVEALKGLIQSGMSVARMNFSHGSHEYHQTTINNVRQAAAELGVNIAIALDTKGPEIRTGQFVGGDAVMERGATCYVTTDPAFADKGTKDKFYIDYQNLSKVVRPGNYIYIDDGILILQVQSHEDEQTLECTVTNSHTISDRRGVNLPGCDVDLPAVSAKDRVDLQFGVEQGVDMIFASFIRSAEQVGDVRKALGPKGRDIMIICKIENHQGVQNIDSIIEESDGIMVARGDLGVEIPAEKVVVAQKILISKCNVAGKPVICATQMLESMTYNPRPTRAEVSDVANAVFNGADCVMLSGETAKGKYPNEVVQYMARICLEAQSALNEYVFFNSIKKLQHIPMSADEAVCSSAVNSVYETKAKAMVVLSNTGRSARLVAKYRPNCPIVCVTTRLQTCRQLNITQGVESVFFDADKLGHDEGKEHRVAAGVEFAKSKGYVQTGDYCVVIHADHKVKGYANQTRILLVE
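Pyruvate kinase activity monitored as ATP production (luciferase luminescence). Conditions: 0.1 nM enzyme, 0.5 mM PEP, 0.1 mM ADP, 1 h, RT; normalized against uninhibited and no-enzyme wells.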
TbPYK inhibitor = T. brucei pyruvate kinase inhibition | Q57TT1 | TbPYK enzyme, Kinase-Glo Plus ATP luminescence, 45 min | Potency, µM (highest dose often 76.8 µM), for the others: at the top dose activity, negative = inhibition, hits mostly inhibitors | hit rate 0.12% among 410,000 | AID 624173; further: potency means the concentration at half of the fitted maximal effect; nearly all actives have a fitted effect of over 50% in size
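TbPYK + substrate in 50 mM TEA pH 7.2, 100 mM KCl, 10 mM MgCl2, 0.05% BSA, 0.01% Tween-20; cpd pinned; ADP 130 uM final; 45 min RT; Kinase-Glo Plus 10 min; luminescence endpoint.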
Vaccinia Venus = inhibitors of vaccinia virus (Venus reporter); hit rate 0.46% among 330,000; Vaccinia virus Venus reporter expression, fluorescence; Potency, µM (titrated, usually from 36.5 µM), for inactives: top-dose activity change, negative = inhibition, most hits filed as inhibitors; calls by dose curve; tested in A549 cells; further: potency means the concentration at half of the fitted maximal effect; nearly all actives have a fitted effect of over 30% in size
HCMV inh = inhibitors of human cytomegalovirus. activity change, negative = inhibition, % at 57.5 µM. hit rate 4.5% among 410,000. HFF cells, HCMV-luciferase reporter, 72 h; hits give low values; in the data active means activity change below about -60%; inconclusive means no clear call, values can overlap the other calls; inactive means above about -39%
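Cell-based, HFFs, 1000 cells/well, 16 h 37C; cpds in DMSO + HCMV-luc, MOI 1 PFU/cell; 72 h 37C; OneGlo luminescence after 5 min RT; norm. to buffer vs Salinomycin 10uM.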
Active calls of the source: *; i = inactive; ? = inconclusive; / = no result given; [ ] = remark or other dose. Unless noted, the call rests on the fitted dose curve; in most records, active means well fitted curve in the direction sought with a large enough effect; inconclusive means small, poorly fitted or top-dose-only effect, or another doubt; inactive means no such curve, though single readings can be large; an effect the other way counts as inactive or inconclusive. On the % scale 0 is the no-effect control and ±100 the full control effect.

SMILES | VACV mCherry inh | LmPK inh | TbPYK inhibitor | Vaccinia Venus | HCMV inh
CCn1cc(C2=NOC(C(=O)Nc3cccc(C(C)=O)c3)C2)c(C)n1 (stereo not given) | / | 2% | 2% | / | -64*
COc1ccccc1NC(=S)N1C2CCC1CC(NC(=O)NC13CC4CC(CC(C4)C1)C3)C2 (stereo not given) | ? | 7% | 0% | -29% | ?
CCN(CC)CC(O)Cn1c(C)c(-c2ccccc2)c2cc([N+](=O)[O-])ccc21 (stereo not given) | -30% | -10% | -4% | ? | -68*
CCN(CC)C(=O)CSc1nc2c(sc(=S)n2-c2ccccc2OC)c(=O)n1-c1ccccc1 | i | 2% | -6% | -12% | ?
S=c1[nH]nc(Cc2ccc(Cl)cc2)n1-c1ccc2c(c1)OCCO2 | i | ? | 2.8µM* | -24% | 0
O=C(COc1ccc(C(=S)N2CCCC2)cc1)Nc1ccccc1C(F)(F)F | i | 0% | -16% | -21% | -65*
O=C(/C=C/c1ccc(N2CCCCC2)c([N+](=O)[O-])c1)c1ccc(O)cc1 | ? | -2% | 1% | -17% | 15
CC(=O)Nc1ccc(NC(=O)CNC(=O)c2sc3ccccc3c2Cl)cc1 | i | / | -5% | 3% | 41
CCC[C@H]1[C@@H](NC(=O)Nc2ccc(C#N)cc2)CC[C@@]23CCCN2C(=O)CCC[C@@H]13 | / | / | / | / | -15
COc1cc2c(cc1OC)C(C(=O)NC(C)C)C1CCCCN1C2=O (stereo not given) | i | 5% | 3% | -3% | 14
Cn1c(=O)c2[nH]c(CCCCCCCc3nc4ccccc4[nH]3)nc2n(C)c1=O | ? | / | 2% | -22% | -67*
CCOC(=O)Cc1csc(NC(=S)NC(=O)c2ccc(C)cc2)n1 | / | -11% | -8% | / | -96*
CCCCN(C)Cc1c(C)[nH]c2ccc(OCC)cc2c1=O | i | -3% | 1% | -18% | ?
O=C(Oc1c(-c2ccccc2Cl)oc2ccccc2c1=O)c1ccc(Cl)cc1 | -6% | 1% | -1% | -13% | 8
CCc1nc2ccc(C(=O)NCCOc3ccc(OC)cc3)cn2c1N(CCN(C)C)CC1CC1 | 4% | / | 2% | 0% | -64*
CN1/C(=C\C(=O)C[n+]2ccc(C(=O)c3ccccc3)cc2)C(C)(C)c2ccccc21 | -17% | 1% | -3% | ? | -95*
COc1ccccc1CN1CCCC(CNC(=O)c2cccc3ccccc23)C1 (stereo not given) | / | -1% | 5% | / | 17
O=C(CCc1ccc(S(=O)(=O)N2CCOCC2)cc1)N/N=C/c1ccc(O)c(O)c1O | i | 2% | ? | 0% | -98*
CCC1CCCCN1C(=O)CSc1nc(N)cc(N)n1 (stereo not given) | / | -3% | 2% | / | -65*
C=CCN(CC=C)c1ncnc2[nH]ncc12 | i | / | 0% | -1% | -86*
N#CCCN(Cc1ccccc1)C(C(=O)NC1CCCCC1)c1cc2ccccc2o1 (stereo not given) | i | / | 0% | -3% | -60*
S=C(Nc1ccccc1)N1CCN(C/C=C/c2ccccc2)CC1 | ? | 5% | -16% | -14% | -19
CN(CC(=O)Nc1ccc(S(=O)(=O)N2CCCC2)cc1)Cc1ccc(Cl)cc1 | -32% | 3% | -5% | -21% | -36
COc1ccccc1NC(=O)CC(C)n1nc(C)cc1C (stereo not given) | -2% | / | 0% | -5% | -2
O=[N+]([O-])c1ccc(N2CCOCC2)nc1 | i | 4% | 1% | -3% | 11
Cc1ccccc1Cc1c(C)nc2nc(SCC(=O)NCCCN3CCCC3)nn2c1C | -14% | -4% | -8% | -11% | -25
Cc1ccc(-c2noc(-c3ccc(N4CCCCC4)c([N+](=O)[O-])c3)n2)cc1 | -3% | / | -1% | -8% | -34
